Screening data as filed in PubChem BioAssay.
Cruzain inh noDet = qHTS Assay for Promiscuous and Specific Inhibitors of Cruzain (without detergent); Cruzipain (Trypanosoma cruzi), P25779; purified cruzain, Z-FR-AMC fluorescence, no detergent; Potency, µM, usual class: inhibitors; actives 2.3% (n = 200,000); AID 1476, 2009; also: nearly all actives have a fitted effect of over 40% in size
Target sequence (P25779 123-467 limits assumed): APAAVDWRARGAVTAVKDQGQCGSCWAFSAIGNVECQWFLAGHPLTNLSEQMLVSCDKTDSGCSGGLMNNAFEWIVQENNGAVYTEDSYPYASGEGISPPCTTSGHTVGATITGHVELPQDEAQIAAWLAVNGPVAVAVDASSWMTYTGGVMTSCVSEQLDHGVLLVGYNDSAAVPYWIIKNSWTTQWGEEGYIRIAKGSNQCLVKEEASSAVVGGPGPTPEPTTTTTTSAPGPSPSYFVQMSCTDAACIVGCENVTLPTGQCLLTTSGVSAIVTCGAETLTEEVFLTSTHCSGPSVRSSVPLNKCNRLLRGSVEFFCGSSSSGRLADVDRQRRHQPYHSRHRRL
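Purified cruzain at 1.5 nM, pre-incubated 15 min with compound at room temperature in 100 mM sodium acetate pH 5.5, 5 mM DTT, 0.00005% Triton X-100. Reaction started with 2 uM Z-FR-AMC; AMC fluorescence increase over 60 s gives rate.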
Cruzain inh Det = qHTS Assay for Promiscuous and Specific Inhibitors of Cruzain (with detergent) | Cruzipain (Trypanosoma cruzi), P25779 | purified cruzain, Z-FR-AMC fluorescence, 0.01% Triton | Potency, µM, hits mostly inhibitors | actives 0.43% (n = 200,000) | AID 1478, 2009; also: nearly all actives have a fitted effect of over 40% in size
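Detergent-containing run (0.01% Triton X-100) in acetate buffer pH 5.5 with 5 mM DTT: enzyme at 1.5 nM final, 15 min compound preincubation at room temperature, then 2 uM Z-FR-AMC substrate. Activity taken as 60 s fluorescence increase at 360/450 nm.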
Large screens that a line does not name were inactive. An excerpt weighted towards active compounds, which were near 2.4% of everything screened. Calls follow the shape of the dose curve; as a rule, active = well fitted curve in the direction sought with a large enough effect; inconclusive = small, poorly fitted or top-dose-only effect, or another doubt; inactive = no such curve, though single readings can be large; an effect the other way counts as inactive or inconclusive.

CC(=O)Nc1nnc(-c2ccc3c(c2)CCCC3)o1	none
Cc1c2cccc(Sc3ccccc3)c2c2c3c(cccc13)[S+](c1ccccc1)C2 (stereo not given)	Cruzain inh noDet 2.5µM
O=C(Cc1sc(-c2ccccc2Cl)nc1-c1ccccc1)Nc1ccccc1	Cruzain inh noDet 13µM
CN(C)c1ccc(C(=S)N2CCN(c3ccccc3)CC2)cc1	none
O=C(O)CCSCc1ccc(I)cc1	none
COc1ccc(NC2C[C@H]3CCCC(=O)N4CC[C@@H](C2)[C@@H]34)cc1 (stereo not given in full)	none
CCn1c(=O)c2cc(C(=O)NCc3ccc(F)cc3Cl)sc2c2ccccc21	none
CCOC(=O)C1CCC(CN(Cc2cccc(Br)c2)S(=O)(=O)c2ccc(Cl)cc2)CC1 (stereo not given)	none
CCCCOc1ccc(CNC(=O)CN2CCSc3ccccc32)cc1	Cruzain inh noDet inconclusive
Cc1cc(C)cc(NC(=O)CSc2nc3c(oc4ccccc43)c(=O)n2-c2ccccc2F)c1	Cruzain inh noDet 20µM
O=C(CSc1nnc2c(n1)[nH]c1ccc(F)cc12)OCc1ccccc1	Cruzain inh noDet 13µM
COc1ccc(NC(=O)c2c(-c3ccc(C)cc3)nnc3ccccc23)cc1OC	none
Cc1nc(NC(=O)c2ccccc2)sc1-c1csc(Nc2ccc(F)cc2)n1	Cruzain inh noDet 16µM
CS(=O)(=O)c1sc2nc(-c3cccs3)cc(-c3ccccc3)c2c1N	Cruzain inh noDet 20µM
COc1ccc(OC)c(CCNc2ncnc3onc(-c4ccc(F)cc4)c23)c1	Cruzain inh noDet inconclusive
CC1Cc2ccccc2N1Cc1nc2cc(C(F)(F)F)ccc2c(=O)[nH]1 (stereo not given)	Cruzain inh noDet 25.1µM
O=C(N/N=C/c1cccc(Oc2ccc([N+](=O)[O-])cc2[N+](=O)[O-])c1)c1cncc(Br)c1	Cruzain inh noDet 25µM
O=C(COC(=O)CNC(=O)c1ccccc1F)NCCC1=CCCCC1	Cruzain inh noDet 10µM, Cruzain inh Det 14µM
CCc1cccc(NC(=O)CCc2nc3cccnc3n2-c2ccccc2)c1	none
O=C(Cn1nnc(-c2ccccc2Cl)n1)N/N=C/c1ccc(-c2cccc(Cl)c2)o1	Cruzain inh noDet 32µM
COC(=O)c1ccccc1NC(=O)CSc1nc(=O)cc(N)n1-c1ccccc1	Cruzain inh Det 25.1µM
CC(C)NC(=O)N1CCC2(CC1)CCN(C(=O)c1cc(C(F)(F)F)cc(C(F)(F)F)c1)CC2	Cruzain inh noDet inconclusive
O=C(O)CC1S/C(=N/N=C/C=C/c2ccccc2)NC1=O (stereo not given)	none
COc1ccccc1NC(=O)c1c(Nc2ccccc2C)sc(C(=O)Nc2cccc(Cl)c2)c1N	Cruzain inh noDet 3.2µM
CCN(CC)c1ccc(NC(=O)CCc2c(C)nc3ncnn3c2C)c(C)c1	none
Cc1cc2ccccc2n1-c1ccc(C(=O)N2CCC(C(=O)NCc3ccccc3Cl)CC2)s1	Cruzain inh noDet inconclusive
COc1ccc(S(=O)(=O)NCCc2nnc3ccc(SCC(=O)Nc4cc(C)cc(C)c4)nn23)cc1	Cruzain inh noDet inconclusive
CC(=O)N1CCN(S(=O)(=O)c2cccc(C(=O)Nc3nc4c(s3)CCCC4)c2)CC1	Cruzain inh noDet inconclusive
CCN(CC)c1ccc(NC(=O)C(Cc2ccccc2)NS(=O)(=O)c2ccc(Br)s2)c(C)c1 (stereo not given)	none
COC(=O)c1cc(NC(=O)CCc2c(C)nc3c(c(C)nn3C(C)(C)C)c2C)cc(C(=O)OC)c1	none
CN(C)c1ccc(N(C)C)cc1	none
Cc1nn(-c2ccccc2)c(OC(=O)c2ccc(F)cc2)c1S(=O)(=O)c1ccccc1	none
Cc1ccc(/C=C(\NC(=O)c2ccccc2)C(=O)NC(Cc2ccccc2)C(=O)O)cc1 (stereo not given)	none
CSc1cc(-c2ccccc2)n(Cc2ccc(Cl)cc2Cl)c(=O)c1C#N	Cruzain inh noDet 25µM
CC(C)c1ccc2oc(-c3cccc(NC(=O)c4ccc5c(c4)OCCO5)c3)nc2c1	none
OC[C@@H]1[C@@H](c2ccccc2)C(c2ccc(F)cc2)=NN1c1ccccc1	Cruzain inh noDet inconclusive
CCc1ccc(C2C(C#N)=C(N)SC(N)=C2C#N)s1	Cruzain inh noDet 15.8µM
CC(=O)Nc1nc(C)c(-c2csc(Nc3ccc(O)cc3)n2)s1	Cruzain inh noDet 13µM
Nc1nc(Nc2cccc(F)c2)nc2ccccc12	Cruzain inh noDet 16µM, Cruzain inh Det inconclusive
CC(=O)NCCNc1nc(-c2cccc(NS(C)(=O)=O)c2)nc2ccccc12	none
Cc1ccc(NC(=O)Cn2cnc3sc(C(=O)O)c(C)c3c2=O)cc1Cl	Cruzain inh Det 0.0063µM
COc1ccc(-c2nc(-c3ccccc3)c(-c3cccs3)[nH]2)cc1OC	none
CN1CCN(S(=O)(=O)c2cccc(C(=O)Nc3sc4c(c3-c3nc5ccccc5[nH]3)CCCC4)c2)CC1	Cruzain inh noDet 16µM
Cc1cc(C)c(OCC(=O)N(Cc2ccc(N(C)C)cc2)CC2CCCO2)c(C)c1 (stereo not given)	none
O=C(Nc1cccc(Cl)c1)Nc1ccc(Cl)cn1	Cruzain inh noDet 25µM
CCC1CCCCN1S(=O)(=O)c1cc(C(=O)Nc2ccc(C)c(F)c2)ccc1F (stereo not given)	none
C=CCCC(=O)Nc1nc(C)c(-c2csc(Nc3cc(OC)ccc3OC)n2)s1	Cruzain inh noDet inconclusive
COc1ccccc1-c1nn(CCC(=O)Nc2cccc(C(C)=O)c2)c2nc(C)cc(C)c12	Cruzain inh noDet inconclusive
CCOC(=O)C1=NN(c2ccc(OC)cc2)C(c2ccccc2)CC1=O (stereo not given)	none
COc1ccc(-c2cccc(-c3cc(=O)oc4cc5c(cc34)OCO5)c2)cc1	Cruzain inh noDet inconclusive
O=C(NC1CCCC1)c1ccc2c(c1)N(Cc1ccccc1Cl)C(=O)c1ccccc1S2	Cruzain inh noDet inconclusive
O=C(O)Cn1nnc(-c2ccc(OCc3cccc(C(F)(F)F)c3)cc2)n1	none
COc1ccc(-c2nc(SCC(=O)NCCc3ccc(OC)c(OC)c3)n[nH]2)cc1	none
COc1cccc(NC(=O)C(OC(=O)/C=C/c2ccc3c(c2)OCO3)c2ccccc2)c1 (stereo not given)	Cruzain inh noDet 20µM
CNC(=S)N1N=C(c2ccc(C)cc2)CC1c1ccc(Cl)cc1 (stereo not given)	none
Cc1ccc2c(c1)Cc1c(nc(-c3ccc(Cl)cc3)nc1SCC(=O)N1CCCCC1)O2	none
C/C=C/COC(=O)c1[nH]c2c(c1C)C(=O)CC(c1ccc(N(C)C)cc1)C2 (stereo not given)	Cruzain inh noDet 32µM
CCc1nc2ccc(C(=O)NCCc3ccc(OC)cc3OC)cc2nc1CC	Cruzain inh noDet inconclusive
Nc1nc2ccc([N+](=O)[O-])cc2s1	none
COc1cc(NC(=O)c2ccc(-c3nc(CSc4ccccc4)c(C)o3)cc2)cc(OC)c1	Cruzain inh noDet inconclusive
O=C(Nc1cccc(OCc2cc(=O)n3ccccc3n2)c1)c1ccccc1Br	none
CN(N=O)C(=O)N[C@H]1[C@@H](O)[C@H](O)[C@H](CO)O[C@@H]1O	none
CN(Cc1ccccc1)c1ccc(-c2nc(-c3ccccn3)no2)cc1[N+](=O)[O-]	none
CCn1c2ccccc2c2cc(/C=N/n3cnnc3)ccc21	none
CCC(=O)Oc1ccc(C2Nc3ccccc3-c3nnc(SC)nc3O2)cc1 (stereo not given)	none
N#C/C(=C\C1=C(N2CCOCC2)C(=C\c2ccc(Cl)cc2)/CC1)C(=O)Nc1ccccc1F	Cruzain inh noDet 10µM
